Bioassay records from PubChem.
MEX-5 binding = C. elegans MEX-5 TCR-2 RNA binding activity. activity score (negative = inhibition of binding), % at 10 µM. MEX-5/FITC-TCR2 RNA binding, fluorescence polarization; hits give low values. actives 0.38% (n = 300,000). Q9XUB2;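 active means inhibition past about -25% in most replicates, and total fluorescence under double the plate's negative control median, limit read from the data; inconclusive means replicates evenly split on the limit, or fluorescence at least double controls; inactive means too little inhibition in most replicates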;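 further: 0% = DMSO and -100% = 5 µM competing unlabeled TCR2 RNA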
MCL1 BIM primary = disrupts human MCL1 binding to BIM-BH3 peptide. inhibition, % at 10.9 µM. Q07820. actives 0.68% (n = 320,000). GST-MCL1 / FITC-Bim-BH3 fluorescence polarization;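 active means inhibition above the mean inhibition of all tested compounds plus 3 SD, set per campaign, cut at about 40% in these data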;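 further: 0% = DMSO wells and 100% = unlabeled Bim-BH3 peptide control; higher means more loss of mP so more displacement of Bim peptide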
EBV gp42 inh = EBV gp42 inhibition | Q1HVG2 | Fluorescence polarization binding assay, mP read-out | inhibition, % (tested at 21.74 µM) | actives 0.42% (n = 220,000); in the data active means inhibition above about 50%
Target sequence (Q1HVG2 whole entry, looked up): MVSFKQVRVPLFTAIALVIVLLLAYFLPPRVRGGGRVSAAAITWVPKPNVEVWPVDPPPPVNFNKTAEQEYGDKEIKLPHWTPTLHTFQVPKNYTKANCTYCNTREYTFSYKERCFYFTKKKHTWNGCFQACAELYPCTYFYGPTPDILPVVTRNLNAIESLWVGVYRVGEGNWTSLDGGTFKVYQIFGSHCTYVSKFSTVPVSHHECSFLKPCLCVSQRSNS
eLon inh = inhibits E. coli Lon protease | P0A9M0 | purified E. coli Lon protease, fluorescence polarization | inhibition, % at 7.94 µM | actives 0.42% (n = 360,000) | AID 602123; in the data active means inhibition above about 13%, passing the limit was not always enough;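 further: 0% = enzyme with probe and DMSO and 100% = no enzyme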
Bcl-xL primary = inhibitors of human Bcl-xL; Q07817; GST-Bcl-xL / FITC-Bim BH3 peptide fluorescence polarization; inhibition, % at 10.9 µM; actives 0.7% (n = 320,000);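 active means inhibition above the mean of all tested compounds plus 3 SD, cutoff set per campaign, cut at about 30% in these data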;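 further: 0% = DMSO wells and 100% = unlabeled Bim-BH3 peptide competitor; inhibitors lower millipolarization by displacing the labeled peptide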
Target sequence (Q07817 whole entry, looked up): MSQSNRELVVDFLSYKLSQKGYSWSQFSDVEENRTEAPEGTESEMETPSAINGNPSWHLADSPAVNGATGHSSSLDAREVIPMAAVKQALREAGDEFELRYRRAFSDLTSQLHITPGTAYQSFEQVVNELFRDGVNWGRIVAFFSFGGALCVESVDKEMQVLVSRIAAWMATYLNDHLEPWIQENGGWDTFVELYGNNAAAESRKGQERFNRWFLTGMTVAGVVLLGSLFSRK
GLD-1 TGE inh = GLD-1-TGE RNA interaction inhibition (C. elegans); Q17339; purified GLD-1 + fluorescein TGE RNA, fluorescence polarization; inhibition, % at 5.96 µM; actives 0.44% (n = 320,000); AID 2280;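 active means percent inhibition above a per-plate cutoff, the plate mean of test compounds plus 3 SD, cut at about 30% in these data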;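 further: 0% = DMSO wells with GLD-1 and probe and 100% = wells lacking GLD-1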
* = called active by the depositor; ? = inconclusive; . = no result given; + = active, no number; ! = a repeat was not active. Sampled rows, rich in hits. Any-hit rate of the full collection: about 1.5%.

SMILES | MEX-5 binding | MCL1 BIM primary | EBV gp42 inh | eLon inh | Bcl-xL primary | GLD-1 TGE inh
Nc1cc(Cl)cc(C(=O)O)c1Cl | . | 1.9 | . | -0.7 | 5.2 | 5.6
CC(C)[C@@]1(NC(=O)[C@@H]2C=C3c4cccc5[nH]cc(c45)C[C@H]3N(C)C2)O[C@@]2(O)[C@@H]3CCCN3C(=O)[C@H](Cc3ccccc3)N2C1=O | . | . | 111.5* | . | . | .
O=P(N[C@@H](c1ccccc1)[C@@H]1C[C@H]1CO)(c1ccccc1)c1ccccc1 | 0.2 | -1.3 | -13.7 | -6.2 | 2.4 | -3.7
Cc1cc(/C=C2\C(=O)NC(=O)N(c3cccc(Br)c3)C2=O)c(C)n1C | -28.5* | -7.1 | 111.0* | -34.4 | -2.9 | -1.5
CCN1C[C@@]2(COC)C3[C@@H](OC)[C@H]4[C@@H]1[C@@]3(C1C[C@H]3[C@H](OC(C)=O)C1[C@]4(OC(C)=O)C[C@H]3OC)[C@@H](OC)C[C@H]2OC(C)=O (some centres undefined) | 1.7 | 3.1 | . | -5.8 | 5.3 | -2.0
C[C@@H]1CN([C@@H](C)CO)C(=O)CCCn2cc(nn2)CO[C@H]1CN(C)C(=O)Oc1cccc2ccccc12 | . | . | . | -2.7 | . | .
COC1=CC=C2[C@H]3Cc4ccc(OC)c5c4[C@@]2(CCN3C)[C@H]1O5 | -0.9 | -1.4 | . | 9.8 | 2.3 | -0.7
CCn1c(O)c(C=Nc2ccc(N3CCOCC3)cc2)c(=O)n(CC)c1=S | ? | -82.2 | 176.8* | -31.6 | -27.6 | -36.6
COC(=O)C1=C(c2cccc(C#N)c2)C[C@@H]2CC[C@H]1N2C(=O)N1CCOCC1 | . | 4.7 | . | -3.0 | 3.1 | -7.5
CC[n+]1c(-c2ccccc2)c2cc(N)ccc2c2ccc(N)cc21 | . | . | . | 101.1 | . | .
CCOc1ccc(-n2c(O)c(C=Nc3ccc(N(CC)CC)cc3)c(=O)[nH]c2=O)cc1 | -19.4 | -9.7 | 82.5* | 1.0 | -7.6 | 0.2
C[C@]12CC[C@@H](O)CC1=CCC1C2CC[C@@]2(C)C1C[C@@H](F)[C@@H]2O (some centres undefined) | . | . | . | -18.8 | . | 0.9
COP(=O)(NC(=O)C(Cl)(Cl)Cl)OC | -2.8 | 8.2 | -22.9 | -2.3 | 0.3 | 6.3
C=CCn1c(O)c(/C=C/C=Nc2ccccc2)c(=O)[nH]c1=O | -26.3* | -104.3 | -218.4 | -269.9 | -61.3 | -88.5
Cc1ccc(S(=O)(=O)NCCC(=O)Nc2ccc(Cl)cc2C(=O)c2ccccc2)cc1 | 1.1 | -8.0 | 4.4 | -4.1 | 2.1 | 3.5
CCOC(=O)[C@@]1(C#N)[C@@H]2C=CC(C(N)=O)=CN2[C@@H](C(N)=O)[C@@H]1c1cccc(Cl)c1 | -10.0 | 27.0 | 6.0 | -2.4 | 37.7* | 20.9
Oc1cc2c(cc1O)[C@H]1c3ccccc3CN[C@@H]1CC2 | -57.1* | 27.5 | -4.2 | . | 15.9 | 10.4
CCOC(=O)[C@@]1(C#N)C(c2ccc(Cl)c(Cl)c2)[C@H](C(N)=O)N2C=C(C(C)=O)C=C[C@H]21 (some centres undefined) | -56.2* | 0.4 | 101.6* | -26.7 | 11.0 | 4.9
O=C(O)C1CN2CCC1CC2 (centres undefined) | 0.0 | 11.2 | 8.2 | -2.1 | 32.6* | 0.3
Cc1ccc(S(=O)(=O)N[C@@H](CCCCN)C(=O)CCl)cc1 | -4.9 | 27.6 | . | 7.0 | 31.9* | 15.7
O=C1NC(=S)N(Cc2ccco2)C(=O)/C1=C\c1cccs1 | . | . | 72.3* | . | . | .
O=c1[nH]c(=O)n(Cc2ccccc2Cl)c(O)c1/C=C1/C=CC=N1 | -9.7 | -68.4 | 57.5* | -40.2 | -13.5 | -19.7
CCOC(=O)[C@]1(C#N)[C@@H]2C=CC(C(N)=O)=CN2[C@@H](C(N)=O)[C@@H]1c1ccc(F)cc1 | -6.0 | 19.0 | 11.8 | 6.2 | 22.5 | 24.0
CC(C)C[C@H]1C(=O)N2CCCC2[C@]2(O)O[C@](NC(=O)[C@@H]3C=C4c5cccc6[nH]cc(c56)CC4N(C)C3)(C(C)C)C(=O)N12 (some centres undefined) | -7.0 | 194.2* | 97.1* | 62.5 | 152.3* | 117.3*
COc1ccc(CN2C(=O)NC(=O)/C(=C\c3ccco3)C2=O)cc1 | -46.4* | -21.1 | -10.9 | -103.3 | -30.2 | -52.7
SMILES | MEX-5 binding | MCL1 BIM primary | EBV gp42 inh | eLon inh | Bcl-xL primary | GLD-1 TGE inh
CCOC(=O)c1c(N)n(Cc2ccco2)c2nc3ccccc3nc12 | . | 34.6 | 5.7 | 5.5 | 43.2* | 62.4*
Cc1ccccc1N1C(=O)NC(=O)/C(=C\c2ccc3c(c2)CCCN3Cc2ccccc2)C1=O | 1.3 | -128.8 | 171.2* | -13.8 | -48.1 | -1.2
CN(C)[C@@H]1C(=O)C(C(N)=O)=C(O)[C@@]2(O)C(=O)C3=C(O)c4c(O)ccc(Cl)c4[C@@](C)(O)[C@H]3C[C@@H]12 | 1.5 | 13.8 | . | -9.4 | 5.2 | -0.6
COc1cccc(NP2(=O)OCC(C)([N+](=O)[O-])CO2)c1 (centres undefined) | . | . | . | -3.0 | . | .
CCn1c(O)c(C=Nc2ccc(N3CCOCC3)c(Br)c2)c(=O)n(CC)c1=S | 1.5 | 1.4 | -11.7 | -5.5 | 2.0 | -0.7
COc1ccc(N2C(=O)NC(=O)/C(=C/c3ccc([N+](=O)[O-])s3)C2=O)cc1 | -11.6 | 33.2 | -3.2 | -91.7 | 15.3 | 0.2
CN1C(=O)/C(=C\N2CCc3ccccc32)C(=O)NC1=S | 0.3 | 0.5 | 90.2* | -28.0 | 2.3 | 5.5
COCC(C)OC(=O)c1c(N)n(Cc2ccco2)c2nc3ccccc3nc12 (centres undefined) | -3.1 | 25.0 | -0.3 | -4.9 | 34.1* | 38.6*
O=C(N/N=C/c1c(O)n(Cc2ccccc2)c(=O)[nH]c1=O)c1ccccc1O | -35.7* | 9.5 | -9.6 | -19.4 | 6.7 | 0.8
COc1ccc(CN2C(=O)NC(=O)/C(=C/c3ccc([N+](=O)[O-])s3)C2=O)cc1 | -0.9 | 26.2 | 5.7 | -214.8 | 22.1 | -10.1
Cc1ccsc1C(=O)C1CCCN(Cc2ccc(-n3cccn3)cc2)C1 (centres undefined) | 1.0 | -1.4 | -5.1 | -8.4 | 8.0 | 2.4
Cc1ccc2c(c1N)C(=O)c1ccccc1C2=O | . | 41.8* | . | 5.6 | 47.4* | -3.6
O=c1[nH]c(=O)n(-c2ccc(Br)cc2)c(O)c1C=NCCN1CCCCC1 | -40.1* | -10.1 | -12.1 | -25.6 | -9.3 | -17.6
CCN(CC)c1ccc(N=Cc2c(O)n(Cc3ccccc3)c(=O)[nH]c2=O)cc1 | -29.5*! | -19.3 | -8.5 | -9.9 | -4.9 | -5.4
CN(C)[C@@H]1C(=O)C(C(N)=O)=C(O)[C@@]2(O)C(=O)C3=C(O)c4c(O)cccc4[C@@](C)(O)[C@H]3[C@H](O)[C@@H]12 | -84.1* | + | 4.2 | 37.2 | 153.4* | 92.8*
COc1cccc(N2C(=O)NC(=O)/C(=C/c3ccc4c(c3)Cc3ccccc3-4)C2=O)c1 | -42.8* | 2.4 | 2.3 | -19.4 | 1.0 | -3.8
Cc1ccc(N2C(=O)/C(=C/c3ccc(CN(CCC#N)S(C)(=O)=O)o3)C(=O)NC2=S)cc1 | -49.6* | 34.7 | -32.9 | -34.9 | 14.7 | 13.5
Nc1ccc(Cl)c(Cl)c1 | . | . | . | -14.2 | . | .
